# Experimental data from PMC4151992.
# Target: Eukaryotic translation initiation factor 3 subunit I (UniProt P40217)
# Assay: cross-link between two proteins; cross-linking mass spectrometry
# Chain of Eukaryotic translation initiation factor 3 subunit I (P40217 whole entry): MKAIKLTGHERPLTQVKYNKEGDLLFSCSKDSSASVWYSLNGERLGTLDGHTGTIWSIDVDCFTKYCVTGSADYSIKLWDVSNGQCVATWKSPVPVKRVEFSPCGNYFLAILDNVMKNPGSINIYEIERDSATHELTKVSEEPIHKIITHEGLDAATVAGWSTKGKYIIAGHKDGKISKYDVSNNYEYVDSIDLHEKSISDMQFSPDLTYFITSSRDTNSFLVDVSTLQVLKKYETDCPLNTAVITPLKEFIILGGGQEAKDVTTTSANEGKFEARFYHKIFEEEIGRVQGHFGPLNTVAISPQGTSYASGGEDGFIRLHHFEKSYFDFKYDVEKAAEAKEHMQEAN
# Chain of Eukaryotic translation initiation factor 3 subunit A, P38249 (P38249 whole entry): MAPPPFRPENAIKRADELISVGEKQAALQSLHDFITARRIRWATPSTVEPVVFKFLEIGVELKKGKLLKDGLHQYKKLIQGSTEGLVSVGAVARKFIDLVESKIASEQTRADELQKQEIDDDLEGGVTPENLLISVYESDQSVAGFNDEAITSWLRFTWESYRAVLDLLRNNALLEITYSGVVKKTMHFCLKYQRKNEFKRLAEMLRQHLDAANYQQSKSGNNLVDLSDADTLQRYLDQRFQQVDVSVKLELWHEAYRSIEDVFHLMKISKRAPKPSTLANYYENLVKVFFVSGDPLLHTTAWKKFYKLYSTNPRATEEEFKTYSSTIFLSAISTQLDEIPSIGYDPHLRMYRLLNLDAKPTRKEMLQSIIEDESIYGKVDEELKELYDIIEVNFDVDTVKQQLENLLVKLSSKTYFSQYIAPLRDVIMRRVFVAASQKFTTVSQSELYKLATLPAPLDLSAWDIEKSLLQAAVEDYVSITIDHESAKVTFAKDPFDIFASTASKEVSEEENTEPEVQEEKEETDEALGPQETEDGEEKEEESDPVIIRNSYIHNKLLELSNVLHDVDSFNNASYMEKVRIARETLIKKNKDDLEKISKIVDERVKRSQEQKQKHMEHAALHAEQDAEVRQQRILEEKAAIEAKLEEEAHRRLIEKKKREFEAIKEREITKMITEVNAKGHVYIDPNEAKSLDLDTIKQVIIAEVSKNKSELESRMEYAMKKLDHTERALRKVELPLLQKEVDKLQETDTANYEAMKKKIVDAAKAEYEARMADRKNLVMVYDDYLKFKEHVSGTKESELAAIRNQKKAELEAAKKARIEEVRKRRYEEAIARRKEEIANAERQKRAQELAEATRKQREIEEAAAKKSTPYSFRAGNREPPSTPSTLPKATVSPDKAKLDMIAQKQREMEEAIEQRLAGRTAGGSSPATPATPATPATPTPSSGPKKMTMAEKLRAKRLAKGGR
substance,measurement,value
"Eukaryotic translation initiation factor 3 subunit A, P38249",listed as a hit,yes
